# LASV entry inh: blocks Lassa virus binding to or entry into cells. AID 540256. Potency, µM (top dose mostly 37.9 µM), for the others: at the highest dose activity change, negative = inhibition, actives largely listed as inhibitors. 300,000 compounds, 1.2% hits. Lassa virus pseudotype entry inhibition, cell reporter; calls by dose curve; tested in HEK293 cells; further: potency means the concentration at half of the fitted maximal effect; on the % scale 0 is the no-effect control and ±100 the full control effect; nearly all actives have a fitted effect of over 50% in size
# VACV mCherry inh: vaccinia inhibition (mCherry reporter); AID 720579; 310,000 compounds, 0.63% hits; Potency, µM (top dose mostly 36.5 µM), inactives show at the top dose activity change, negative = inhibition, most hits filed as inhibitors; Vaccinia virus mCherry reporter infection, fluorescence; calls by dose curve; tested in A549 cells; further: potency means the concentration at half of the fitted maximal effect; on the % scale 0 is the no-effect control and ±100 the full control effect; nearly all actives have a fitted effect of over 35% in size
# Shiga inhibitor: blocks Shiga toxin action in Vero cells | Vero cells, Shiga toxin protein synthesis inhibition reporter | inhibition, % at 38.7 µM | 290,000 compounds, 9.2% hits | AID 2315; in the data active means inhibition mostly above about 28%, no sharp cut-off; inactive means mostly below about 43%; further: 0% is about no effect
# MARV entry inh: inhibitors of Marburg virus binding or cell entry | Marburg virus pseudotyped entry inhibition, cell reporter | Potency, µM (top dose mostly 37.8 µM), inactives show at the top dose activity change, negative = inhibition, usual class: inhibitors | 300,000 compounds, 1.8% hits; calls by dose curve; tested in HEK293 cells; further: potency means the concentration at half of the fitted maximal effect; on the % scale 0 is the no-effect control and ±100 the full control effect
# CHX counter: affects cycloheximide protein synthesis inhibition readout, counter-screen; cell reporter, cycloheximide protein synthesis inhibition counterscreen; max response, %; 300,000 compounds, 12% hits; in the data active means max response mostly above about 13%, no sharp cut-off; inactive means mostly below about 14%; further: read at 38.3 µM for the half of the compounds with a filed dose; 0% is about no effect
# Vaccinia Venus: inhibitors of vaccinia virus (Venus reporter); 330,000 compounds, 0.46% hits; Potency, µM (series often up to 36.5 µM), inactives show at the highest dose activity change, negative = inhibition, hits mostly inhibitors; Vaccinia virus Venus reporter expression, fluorescence; calls by dose curve; tested in A549 cells; further: potency means the concentration at half of the fitted maximal effect; on the % scale 0 is the no-effect control and ±100 the full control effect; nearly all actives have a fitted effect of over 30% in size
# * marks the source's active call; other numbers are inactive results; i = inactive; ? = inconclusive; · = not tested or not shown; + = active, no number; [ ] = another dose, or the depositor's remark. Shown is part of a subset that was picked to be rich in hits.
SMILES,LASV entry inh,VACV mCherry inh,Shiga inhibitor,MARV entry inh,CHX counter,Vaccinia Venus
O=C(N/N=C1/CN2CCC1CC2)c1cccc(O)c1,3.7%,·,70.1*,-1.7%,36.4*,·
Cc1nc2ccccn2c(=O)c1NC(=O)COc1ccccc1,·,10.5%,·,·,·,3.5%
Cn1c(=O)n(C)c2cc(N3CCCCC3)c(NC(=O)c3cccc(Cl)c3)cc21,23.0%[46.1 µM],i,-4.0,22.7%[46.1 µM],-2.1,-18.8%
Cc1cc(O)cc2c1O[C@](C)(CCC[C@H](C)CCC[C@H](C)CCCC(C)C)CC2,·,·,5.4,·,-0.7,·
CCN1C(=O)N/C(=C/c2ccc(C)o2)C1=O,-8.1%,·,11.8,-8.4%,0.6,·
CCn1cc(C(=O)NCC(C)C)c(=O)c2cc(F)c(N3CCN(C(=O)c4ccco4)CC3)cc21,?,-19.2%,-4.3,1.1%[46.1 µM],-2.1,-8.4%
CC(C)(C)C(=O)Nc1ccc(-c2cc3cc(Cl)ccc3o2)cc1,·,·,124.4*,2.0%,80.9*,·
COc1cc(C=CC(=O)c2ccccc2)cc(OC)c1OC,·,4.8%,·,·,·,-6.3%
CCOc1cc(CNc2ccc(N3CCCC3)cc2)cc(Cl)c1OC,?,-13.5%,41.2*,-20.3%,20.3,-16.0%
CCC(C)c1ccc(O)c(NC(=O)c2cccnc2)c1 (stereo not drawn),1.3%,-6.8%,-15.3,-1.0%[46.1 µM],-1.9,-20.6%
Cc1cccc(NC(=O)C2COc3ccccc3O2)n1 (stereo not drawn),·,·,54.9*,·,47.3*,·
CC(C)(C)c1cc(CP(=O)(c2ccccc2)c2ccccc2)cc(C(C)(C)C)c1O,·,·,·,·,12.7*,·
C[CH2][Hg][S]c1ccccc1C(=O)O,·,?,·,·,·,11.2µM*
COc1cccc(C2=CC(c3ccccc3)n3nnnc3N2)c1 (stereo not drawn),?,?,2.7,?,0.6,-19.1%
Cc1ccc(NC(=O)C2C3/C=C\CCCCC32)cc1 (stereo not drawn),-13.6%,-21.0%,17.5,24.6%,12.0*,-4.7%
Nc1nc(-c2ccc(Oc3ccccc3)cc2)cs1,·,·,52.5*,·,39.3*,·
CCn1c(SCC(=O)c2ccccc2)nc2ccccc2c1=O,-16.3%,-8.6%,19.8,-15.6%[46.1 µM],18.7,-12.6%
Cc1ccc(NC(=O)c2c(C(F)(F)F)nn(C)c2SCc2cccc(C(F)(F)F)c2)cc1C,?,·,51.4*,?,20.3*,·
Cc1ccc(NC(=O)CCCN2C(=S)NC(C)(C)CC2C)cc1 (stereo not drawn),2.0%,-0.2%,-7.8,-1.8%,1.4,-8.2%
Nc1nn(-c2ccccc2)c(N)c1N=Nc1ccccc1,?,-22.0%,102.4*,?,51.0*,?
COCCn1c(C)cc(C(=O)CSc2cc(C)c3ccccc3n2)c1C,?,i,14.1,?,10.9,-17.2%
c1cc(-c2nnc(-c3ccncc3)o2)ccn1,-23.0%,·,14.1,10.4%,-0.5,·
CC(C)(C)c1ccc(-c2nc(-c3ccncc3)no2)cc1,?,-24.6%,62.8*,?,32.2*,-11.5%
C/C=C/C(=O)OCC(=O)Nc1ccc(SC(F)F)cc1,-36.4%,-19.8%,35.6,-6.6%[46.1 µM],26.3*,-15.0%
Cc1ccc(OCCn2cccn2)c(C)c1,·,·,22.4,·,-2.2,·
SMILES,LASV entry inh,VACV mCherry inh,Shiga inhibitor,MARV entry inh,CHX counter,Vaccinia Venus
C=C1C[C@@]23CC[C@H]4[C@@](C)(CCC[C@@]4(C)C(=O)O)[C@@H]2CC[C@]1(O)C3,11.0%,·,·,10.9%,·,·
COc1cccc(/C=N/NC(=O)CNC(=O)c2ccco2)c1O,·,·,53.8,·,14.8*,·
CN(Cc1ccccc1)C(=O)CCC(=O)N(C)Cc1ccccc1,6.3%,·,113.3*,-17.4%,32.4*,-13.8%
CCOc1ccccc1NC(=O)c1ccccc1-c1nc(-c2ccccc2)no1,-19.5%,·,37.1,?,26.8*,·
CN(Cc1ccccc1)S(=O)(=O)c1ccc(Cl)c(C(=O)NCc2cccnc2)c1,9.3%,-1.7%,·,-21.8%,·,-22.9%
O=C1NC(=O)[C@H](c2cn(-c3ccccc3)nc2-c2ccc(F)cc2)N1,·,·,·,1.6%,·,·
O=C(O)C1CCCN1c1ncnc2c1oc1ccccc12 (stereo not drawn),7.1%,·,49.3*,0.5%,43.2*,·
Cc1ccccc1-c1nc(-c2ccc(NC(=O)c3ccc(Br)o3)cc2)no1,-18.7%,·,57.1*,0.2%,26.9*,·
CCCN1CCC(=NNc2ccc(C(=O)O)cc2)CC1,-17.7%,-6.5%,40.0*,?,30.5*,15.2%

# Compound activity as filed in PubChem BioAssay.
